Results taken from the antibiotic and cytotoxicity screens of Wong et al. (2023).
The whole screen tested about 39,000 compounds, of which about 1,500 (3.8%) were called active. The full list was thinned out, with actives kept by preference.

tested on: HSkMC (human skeletal muscle cells); assay: cytotoxicity call (relative viability < 0.9); conditions: 10 µM

| Structure (SMILES) | cytotoxicity call |
| --- | --- |
| C[C@H](CO)N1C[C@H](C)[C@@H](CN(C)Cc2ccc(Cl)c(Cl)c2)Oc2ccc(NS(=O)(=O)c3ccc(F)cc3)cc2C1=O | inactive |
| C[C@H](CO)N1C[C@H](C)[C@H](CN(C)C(=O)Nc2cccc3ccccc23)Oc2ccc(NC(=O)Cc3cn(C)c4ccccc34)cc2C1=O | inactive |
| COc1ccc(NC(=O)N2C[C@H](O)COC[C@@H]3O[C@H](CC(=O)NCc4ccccc4OC)CC[C@H]32)cc1 | inactive |
| C[C@@H]1CN([C@H](C)CO)C(=O)Cc2cc(NC(=O)Nc3ccccc3)ccc2O[C@H]1CN(C)Cc1ccc(C(F)(F)F)cc1 | active |
| COc1ccc(NC(=O)Nc2ccc3c(c2)C(=O)N([C@H](C)CO)C[C@H](C)[C@H](CN(C)S(=O)(=O)c2c(C)noc2C)OCCCC[C@@H](C)O3)cc1 | inactive |
| C[C@@H]1CN([C@H](C)CO)C(=O)c2cccc(NC(=O)Nc3ccc(C(F)(F)F)cc3)c2O[C@H]1CN(C)C(=O)Nc1cccc2ccccc12 | inactive |
| C[C@H](CO)N1C[C@H](C)[C@@H](CN(C)Cc2ccc(Cl)c(Cl)c2)Oc2ccc(NC(=O)Nc3ccccc3)cc2C1=O | inactive |
| O=C1CCNc2cc3ccccc3cc21 | active |
| Cc1c(C)c2ccc(O[C@@H]3O[C@H](CO)[C@H](O)[C@H](O)[C@H]3O)cc2oc1=O | inactive |
| C[C@@H]1CN([C@H](C)CO)C(=O)Cc2cc(NC(=O)Nc3ccc4c(c3)OCO4)ccc2O[C@@H]1CN(C)Cc1ccc(Cl)c(Cl)c1 | active |
| C[C@H]1CCCCO[C@H](CN(C)Cc2ccc(Cl)c(Cl)c2)[C@@H](C)CN([C@@H](C)CO)C(=O)c2cc(NC(=O)Nc3ccc(F)cc3)ccc2O1 | inactive |
| CO[C@@H]1CN(C)C(=O)c2cc(NS(=O)(=O)c3ccccc3)ccc2OC[C@@H](C)N(C(=O)NC(C)C)C[C@H]1C | inactive |
| COc1ccc(NC(=O)N(C)C[C@@H]2OCCCC[C@H](C)Oc3ccc(NS(=O)(=O)c4ccc(F)cc4)cc3C(=O)N([C@H](C)CO)C[C@H]2C)cc1 | inactive |
| C[C@H](CO)N1C[C@H](C)[C@@H](CN(C)S(=O)(=O)c2cn(C)cn2)Oc2ccc(NS(=O)(=O)c3ccc(Cl)cc3)cc2CC1=O | inactive |
| CNC(=O)C[C@@H]1CC[C@H]2[C@@H](COC[C@@H](O)CN2C(=O)c2ccc3c(c2)OCO3)O1 | inactive |
| COc1cccc2c1C(=O)c1c(O)c3c(c(O)c1C2=O)C[C@](O)(C(C)=O)C[C@H]3O[C@H]1C[C@@H](N)[C@@H](O)[C@@H](C)O1 | active |
| C[C@H](CO)N1C[C@H](C)[C@H](CN(C)Cc2ccc(-c3ccccc3)cc2)OCc2ccccc2-c2c(n(C)c3ccccc23)C1=O | active |
| C[C@H](CO)N1C[C@H](C)[C@H](CN(C)Cc2ccc(C(F)(F)F)cc2)Oc2ccc(NC(=O)CCCCCC(=O)Nc3ccccc3N)cc2CC1=O | inactive |
| O=C1OC2(c3ccc(O)cc3Oc3cc(O)ccc32)c2ccccc21 | inactive |
| Cc1ccc(S(=O)(=O)Nc2ccc3c(c2)CC(=O)N([C@H](C)CO)C[C@H](C)[C@H](CN(C)Cc2ccc(Cl)c(Cl)c2)O3)cc1 | active |
| C[C@H](CO)N1C[C@H](C)[C@@H](CN(C)C(=O)Nc2ccccc2)Oc2ccc(NS(C)(=O)=O)cc2C1=O | inactive |

| Structure (SMILES) | cytotoxicity call |
| --- | --- |
| C[C@@H]1CCCCO[C@@H](CN(C)CC2CC2)[C@H](C)CN([C@@H](C)CO)C(=O)c2cc(NC(=O)Nc3cccc4ccccc34)ccc2O1 | inactive |
| O=C(C[C@@H]1CC[C@H]2[C@@H](COC[C@H](O)CN2S(=O)(=O)c2ccccc2)O1)NCCN1CCCC1 | inactive |
| C[C@H](CO)N1C[C@H](C)[C@H](CN(C)S(C)(=O)=O)Oc2c(NC(=O)CCCCCC(=O)Nc3ccccc3N)cccc2C1=O | inactive |
| Cn1cnc(S(=O)(=O)N2C[C@@H](O)COC[C@H]3O[C@@H](CC(=O)NC4CCCC4)CC[C@@H]32)c1 | inactive |
| C[C@H](CO)N1C[C@H](C)[C@H](CN(C)C(=O)Nc2ccc(-c3ccccc3)cc2)OCc2ccccc2-c2c(n(C)c3ccccc23)C1=O | active |
| C[C@H](CO)N1C[C@H](C)[C@@H](CN(C)S(=O)(=O)c2cn(C)cn2)OCCCC[C@H](C)Oc2ccc(NC(=O)Nc3ccc(C(F)(F)F)cc3)cc2C1=O | active |
| O=C(O)c1ccoc1 | inactive |
| O=C(/C=C/c1ccc(CNc2ccc([C@H]3O[C@@H](CSc4ccncc4)C[C@H](c4ccccc4)O3)cc2)cc1)NO | active |
| C[C@H](CO)N1C[C@H](C)[C@H](CN(C)C(=O)Nc2ccc(F)cc2)OCCCC[C@H](C)Oc2ccc(NC(=O)Cc3ccccc3)cc2C1=O | inactive |
| COc1ccc(CN(C)C[C@H]2OCCCC[C@@H](C)Oc3ccc(NS(=O)(=O)c4ccc(OC)cc4)cc3C(=O)N([C@@H](C)CO)C[C@@H]2C)cc1 | inactive |
| Cc1ccc(S(=O)(=O)Nc2ccc3c(c2)C(=O)N([C@H](C)CO)C[C@H](C)[C@@H](CN(C)C(=O)CCC(F)(F)F)OCCCC[C@@H](C)O3)cc1 | inactive |
| Cc1ccccc1S(=O)(=O)N1C[C@H](O)COC[C@@H]2O[C@H](CC(=O)NCc3ccccc3Cl)CC[C@H]21 | inactive |
| C[C@@H]1CN([C@@H](C)CO)C(=O)Cc2cc(NC(=O)Nc3ccccc3)ccc2O[C@@H]1CN(C)Cc1ccc(Cl)c(Cl)c1 | active |
| CC(C)NC(=O)Nc1ccc2c(c1)C(=O)N([C@@H](C)CO)C[C@H](C)[C@H](CN(C)S(=O)(=O)c1cccs1)O2 | inactive |
| C[C@@H]1CCCCO[C@H](CN(C)Cc2ccc(Cl)c(Cl)c2)[C@@H](C)CN([C@H](C)CO)C(=O)c2cc(NC(=O)c3ccccc3)ccc2O1 | inactive |
| COc1ccc(S(=O)(=O)Nc2ccc3c(c2)C(=O)N([C@H](C)CO)C[C@@H](C)[C@H](CN(C)Cc2ccc(Cl)c(Cl)c2)OCCCC[C@H](C)O3)cc1 | active |
| C[C@@H]1CN([C@@H](C)CO)C(=O)Cc2cc(NC(=O)Cn3cnnn3)ccc2O[C@@H]1CN(C)CC1CC1 | inactive |
| COc1ccc(NC(=O)Nc2cccc3c2O[C@H](CN(C)Cc2ccc(Oc4ccccc4)cc2)[C@@H](C)CN([C@@H](C)CO)C3=O)cc1 | active |
| C[C@@H]1CN([C@@H](C)CO)C(=O)c2cc(NC(=O)Nc3ccccc3)ccc2O[C@@H]1CN(C)Cc1ccc(-c2ccccc2)cc1 | active |
| Cc1noc(C)c1NC(=O)N(C)C[C@@H]1OCCCC[C@@H](C)Oc2ccc(NC(=O)Nc3cccc4ccccc34)cc2C(=O)N([C@H](C)CO)C[C@@H]1C | inactive |
| CO[C@H](CN(C)S(=O)(=O)c1cccc(Cl)c1)[C@@H](C)CN([C@H](C)CO)S(=O)(=O)c1ccc(Cl)cc1 | inactive |

| Structure (SMILES) | cytotoxicity call |
| --- | --- |
| Cc1sc2[nH]cnc(=S)c2c1C | inactive |
| C[C@@H]1CN([C@@H](C)CO)C(=O)c2cc(NC(=O)Nc3cccc4ccccc34)ccc2O[C@H]1CN(C)C(=O)Nc1cccc2ccccc12 | inactive |
| C[C@H](CO)N1C[C@H](C)[C@@H](CN(C)C(=O)CN2CCOCC2)Oc2ncc(C#C[C@@H](C)O)cc2C1=O | inactive |
| C[C@@H]1CN([C@@H](C)CO)C(=O)c2cccc(NC(=O)Nc3ccc(F)cc3)c2O[C@H]1CN(C)CC1CCCCC1 | inactive |
| C[C@@H]1CCCCO[C@@H](CN(C)CC2CCCCC2)[C@@H](C)CN([C@@H](C)CO)C(=O)c2cc(NC(=O)CCCN(C)C)ccc2O1 | inactive |
| CC(C)NC(=O)Nc1ccc2c(c1)C(=O)N([C@H](C)CO)C[C@@H](C)[C@H](CN(C)S(C)(=O)=O)OCCCC[C@@H](C)O2 | inactive |
| CNCC(=O)O | inactive |
| C[C@H]1CCCCO[C@H](CN(C)Cc2ccc3c(c2)OCO3)[C@@H](C)CN([C@@H](C)CO)C(=O)c2cc(NC(=O)Nc3ccc(C(F)(F)F)cc3)ccc2O1 | active |
| COC[C@@H]1CN(C(=O)[C@H]2CCCN2C)N1 | inactive |
| O=C1N(Cc2ccccc2)Cc2ccccc2[C@H]2OC(c3ccc(OCCCO)cc3)=N[C@@]12Cc1ccccc1 | inactive |
| C=CC[C@@H](CC(=O)N(CCO)Cc1ccccc1)C(=O)N[C@@H](COC(=O)[C@@H](CC=C)CC(=O)OC(C)(C)C)Cc1c[nH]c2ccccc12 | inactive |
| C[C@@H]1CN([C@H](C)CO)C(=O)c2cc(NC(=O)NC3CCCCC3)ccc2O[C@@H](C)CCCCO[C@H]1CN(C)Cc1ccc(C(F)(F)F)cc1 | inactive |
| C[C@H]1CN=C(NS(=O)(=O)c2ccccc2)N1 | inactive |
| O=C(O)CCCCN(CCc1ccccc1OCc1ccc(CCc2ccccc2)cc1)Cc1ccc(C(=O)O)cc1 | inactive |
| NC(=O)c1c(Cl)ncc2c1NCC2 | inactive |
| Cc1noc(C)c1S(=O)(=O)Nc1ccc2c(c1)CC(=O)N([C@H](C)CO)C[C@H](C)[C@H](CN(C)Cc1ccc3c(c1)OCO3)O2 | inactive |
| COc1cccc(-c2ccc3c(c2)O[C@@H](CN(C)C(=O)C2CCOCC2)[C@@H](C)CN([C@@H](C)CO)S3(=O)=O)c1 | inactive |
| C[C@H]1CCCCO[C@@H](CN(C)C(=O)C2CCCCC2)[C@@H](C)CN([C@@H](C)CO)C(=O)c2cc(NC(=O)c3ccccc3)ccc2O1 | inactive |
| C[C@@H]1CN([C@@H](C)CO)C(=O)c2ccccc2-c2ccccc2CO[C@@H]1CN(C)Cc1cccc(C(F)(F)F)c1 | active |
| O=C(Nc1cccc2cccnc12)[C@H]1[C@@H](c2ccc(Br)cc2)CC(=O)N1C(=O)OCc1ccccc1 | inactive |
